Where “and” joins values, the source holds several entries; their conditions need not be identical. Equal values may be shown once. The campaign covered roughly 1,300 compounds. About 750 (58%) were called active. Some of the results follow. The source holds several records for some structures; these can differ, active in one and inactive in another.
target: Sulfhydryl oxidase 1 (Homo sapiens) (UniProt O00391); experiment: inhibition of human sulfhydryl oxidase QSOX1 – biochemical, ROS-Glo H2O2 luminescence, HTS, primary screen (AID 1347418); conditions: recombinant QSOX1, ROS-Glo H2O2 luminescence, at 12.5 µM, stronger effect = higher value; active = any value above zero unless noted
Sequence (O00391 whole entry, looked up): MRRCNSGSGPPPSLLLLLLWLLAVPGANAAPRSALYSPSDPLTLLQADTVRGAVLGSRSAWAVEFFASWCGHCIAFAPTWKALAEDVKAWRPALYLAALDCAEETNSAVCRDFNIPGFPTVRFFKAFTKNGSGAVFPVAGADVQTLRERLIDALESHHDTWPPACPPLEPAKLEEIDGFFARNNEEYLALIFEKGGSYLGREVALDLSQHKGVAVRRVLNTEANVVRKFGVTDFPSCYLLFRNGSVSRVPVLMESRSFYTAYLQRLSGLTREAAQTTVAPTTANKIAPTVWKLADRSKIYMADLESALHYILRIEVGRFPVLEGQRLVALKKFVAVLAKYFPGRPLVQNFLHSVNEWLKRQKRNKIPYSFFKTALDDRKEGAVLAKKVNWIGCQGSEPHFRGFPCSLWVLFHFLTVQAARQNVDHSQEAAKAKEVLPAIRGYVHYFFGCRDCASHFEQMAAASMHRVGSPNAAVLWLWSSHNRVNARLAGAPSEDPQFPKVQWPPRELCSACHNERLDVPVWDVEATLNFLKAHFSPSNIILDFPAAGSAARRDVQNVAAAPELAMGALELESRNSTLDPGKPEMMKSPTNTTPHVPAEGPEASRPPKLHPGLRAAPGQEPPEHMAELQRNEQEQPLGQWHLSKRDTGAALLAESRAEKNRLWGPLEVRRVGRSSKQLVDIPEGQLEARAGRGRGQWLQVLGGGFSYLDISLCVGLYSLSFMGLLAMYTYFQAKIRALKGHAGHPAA

Row | Structure (SMILES) | inhibition
1 | CCCN(CCC)[C@@H]1CCc2ccc(O)cc2C1 | 6.3% (active)
2 | CC(Cc1ccc(OCC(=O)O)cc1)NCC(O)c1cccc(Cl)c1 (centres undefined) | -3.3% (inactive)
3 | CC[C@@]1(O)C(=O)OCc2c1cc1n(c2=O)Cc2cc3ccccc3nc2-1 | 6.2% [setting not given] (active)
4 | Oc1ccc2c3c1O[C@H]1c4[nH]c5ccccc5c4C[C@@]4(O)C(C2)N(CC2CC2)CCC314 (some centres undefined) | 8.5% [setting not given] (active)
5 | c1ccc2c(c1)OCC(C1=NCCN1)O2 (centres undefined) | -2.6% (inactive)
6 | CC(CCc1ccccc1)NC(C)C(O)c1ccc(O)cc1 (centres undefined) | 0.8% (active)
7 | CC(C)c1cccc(C(C)C)c1O | 0.9% (active)
8 | COc1ccc2c(c1)C13CCCCC1C(C2)N(C)CC3 (centres undefined) | -2.3% [setting not given] (inactive)
9 | CC(C)[C@H]1CN[C@H](C(=O)O)[C@H]1CC(=O)O | 0.8% (active)
10 | NC(=O)CN1CCCC1=O | 2.9% [setting not given] (active)
11 | CCCN(CCC)CCc1c[nH]c2ccc(C(N)=O)cc12 | -6.3% [setting not given] (inactive)
12 | Oc1ccc2c3c1O[C@H]1c4[nH]c5c(c4C[C@@]4(O)[C@@H](C2)N(CC2CC2)CC[C@]314)C[C@@]1(O)[C@H]2Cc3ccc(O)c4c3[C@@]1(CCN2CC1CC1)[C@H]5O4 | 0.3% (active)
13 | C=C(C)[C@H]1Cc2c(ccc3c2O[C@@H]2COc4cc(OC)c(OC)cc4[C@@H]2C3=O)O1 | 8.2% [setting not given] (active)
14 | CC(C)Oc1cccnc1N(C)C1CCN(Cc2ccccc2)CC1 | 8.9% (active)
15 | C[C@@H]1O[C@@H](O[C@H]2C[C@@H](O)[C@]3(CO)[C@H]4[C@H](O)C[C@]5(C)[C@@H](C6=CC(=O)OC6)CC[C@]5(O)[C@@H]4CC[C@]3(O)C2)[C@H](O)[C@H](O)[C@H]1O | 1.8% [setting not given] (active)
16 | NC1CC1c1ccccc1 (centres undefined) | -0.7% (inactive)
17 | CCCN(CCC)[C@@H]1CCc2cccc(O)c2C1 | 3.9% (active)
18 | CCCN1CCC[C@@H]2Cc3[nH]ncc3C[C@H]21 | -2.4% (inactive)
19 | O=c1c2ccccc2[se]n1-c1ccccc1 | 61% [setting not given] (active)
20 | CC(=O)NCCc1c[nH]c2ccccc12 | 12.2% [setting not given] (active)
21 | CC(=O)[C@H]1CC[C@H]2[C@@H]3CC[C@H]4C[C@H](O)CC[C@]4(C)[C@H]3C(=O)C[C@]12C | -0.2% [setting not given] (inactive)
22 | COc1ccc2c(c1)c(CCN1CCOCC1)c(C)n2C(=O)c1cccc(Cl)c1Cl | 1.4% (active)
23 | CS(=N)(=O)CC[C@H](N)C(=O)O (some centres undefined) | 2% (active)
24 | S=C(NC1CCCCC1)N1CCC(c2cnc[nH]2)CC1 | -1.7% (inactive)

Row | Structure (SMILES) | inhibition
25 | Oc1ccc2c3c1O[C@H]1c4oc5ccccc5c4C[C@@]4(O)C(C2)N(CC2CC2)CCC314 (some centres undefined) | 1.7% [setting not given] (active)
26 | COc1cc(CC(C)N)c(OC)cc1I (centres undefined) | 4.3% [setting not given] (active)
27 | CCCCCCC(C)(C)c1ccc([C@@H]2C[C@H](O)CC[C@H]2CCCO)c(O)c1 | 5.1% [setting not given] (active)
28 | COc1ccc(C(=O)N2CCCC2=O)cc1 | -3% [setting not given] (inactive)
29 | NC(Cc1cc(O)c(O)cc1O)C(=O)O (centres undefined) | 12% (active)
30 | C/C(O)=C(\C#N)C(=O)Nc1cc(Br)ccc1Br | -1.3% (inactive)
31 | COc1ccccc1N1CCNCC1 | -0.9% [setting not given] (inactive)
32 | NCC1(CC(=O)O)CCCCC1 | -2.9% [setting not given] (inactive)
33 | CC(N)Cc1c[nH]c2ccc(O)cc12 (centres undefined) | 20.8% [setting not given] (active)
34 | CC(C)(C)c1cc(C=C(C#N)C#N)cc(C(C)(C)C)c1O | 27.7% (active)
35 | CCCCc1ccc(C(=O)O)nc1 | -1.9% (inactive)
36 | CC(C)(C)NCC(O)c1ccccc1Cl (centres undefined) | -0.6% (inactive)
37 | CN1C[C@H](CNC(=O)OCc2ccccc2)C[C@@H]2c3cccc4c3c(cn4C)C[C@H]21 | 10.7% [setting not given] (active)
38 | O=C1C=CC(=O)C=C1 | -2.3% (inactive)
39 | C[C@@H](N)Cc1cnc[nH]1 | 11.8% (active)
40 | C[C@@H]1O[C@@H](O[C@H]2C[C@@H](O)[C@]3(CO)[C@@H]4C(CC[C@]3(O)C2)[C@@]2(O)CC[C@H](C3COC(=O)C3)[C@@]2(C)C[C@H]4O)[C@H](O)[C@H](O)[C@H]1O (some centres undefined) | -6.9% (inactive)
41 | NC(CCP(=O)(O)O)C(=O)O (centres undefined) | 2.8% (active)
42 | NC(=NCCC[C@H](N)C(=O)O)N[N+](=O)[O-] | -2.6% (inactive)
43 | CC(=O)OCC1=C(C(=O)O)N2C(=O)[C@@H](NC(=O)CCC[C@@H](N)C(=O)O)[C@H]2SC1 | -4.2% (inactive)
44 | CCCCC/C=C\C/C=C\C/C=C\C/C=C\CCCC(=O)NCC(=O)O | 2.2% (active)
45 | C/C=C(/C)C(=O)O[C@H]1C(C)=C2[C@H]([C@@H]1OC(=O)CCCCCCC)[C@@](C)(OC(C)=O)C[C@H](OC(=O)CCC)[C@@]1(O)[C@H]2OC(=O)[C@@]1(C)O | -0.7% (inactive)
46 | COc1ccc2c(c1)[C@@]13CCCC[C@H]1[C@@H](C2)NCC3 | 1.4% [setting not given] (active)
47 | NC(Cc1ccc(N(CCCl)CCCl)cc1)C(=O)O (centres undefined) | 32.1% (active)
48 | CC(C)NC(C)Cc1ccc(I)cc1 (centres undefined) | 5.2% [setting not given] (active)

Row | Structure (SMILES) | inhibition
49 | Clc1cnc(Oc2ccc(Oc3ncc(Cl)cc3Cl)cc2)c(Cl)c1 | -1.5% [setting not given] (inactive)
50 | O=[N+]([O-])c1cc(O)c(O)c([N+](=O)[O-])c1 | 13% (active)
51 | CC(N)Cc1c[nH]c2ccc(OCc3cccs3)cc12 (centres undefined) | 0.1% [setting not given] (active)
52 | O=C(O)c1nn(Cc2ccc(Cl)cc2Cl)c2ccccc12 | 6.3% [setting not given] (active)
53 | NN=C(N)N | 6.4% (active) and -1.5% (inactive)
54 | CCCN(CCC)C1CCc2ccc(O)cc2C1 (centres undefined) | 3.7% (active)
55 | NC(=O)c1cc(N2CC2)c([N+](=O)[O-])cc1[N+](=O)[O-] | -2.6% (inactive)
56 | C[C@]12N[C@H](Cc3ccccc31)c1ccccc12 | 2.8% [setting not given] (active)
57 | Cc1c(C(=O)c2cccc3ccccc23)c2cccc3c2n1[C@H](CN1CCOCC1)CO3 | 7.5% [setting not given] (active)
58 | O=[N+]([O-])c1ccc2nc(N3CCNCC3)ccc2c1 | 0.9% (active)
59 | O=c1[nH]c2ccccc2n1CCCN1CCC(n2c(=O)[nH]c3cc(Cl)ccc32)CC1 | -1.8% [setting not given] (inactive)
60 | N=C(N)c1ccc(CS(=O)(=O)F)cc1 | -0.1% (inactive)
61 | c1ccc2cc(CC3=NCCN3)ccc2c1 | -1.3% [setting not given] (inactive)
62 | O=C(N[C@H]1CN2CCC1CC2)c1ccc(Cl)cc1 | 0.7% (active)
63 | O=c1[nH]oc2c1CCNC2 | -7.3% (inactive)
64 | CC(C)N(CCC(C(N)=O)(c1ccccc1)c1ccccn1)C(C)C (centres undefined) | 6.1% [setting not given] (active)
65 | COc1ccc2[nH]c3c(c2c1)CCNC3 | 0.8% (active)
66 | O=C1CC[C@@]2(O)C3Cc4ccc(O)c5c4C2(CCN3CC2CC2)[C@H]1O5 (some centres undefined) | 1.2% [setting not given] (active)
67 | NCCc1c[nH]c2ccccc12 | 5.9% [setting not given] (active)
68 | COC(=O)[C@@H](N)CCCN=C(N)N[N+](=O)[O-] | 2.4% (active)
69 | NCC(O)c1ccc(O)cc1 (centres undefined) | 6.8% [setting not given] (active)
70 | C[C@]12CCC3C(CC[C@H]4C[C@H](O)CC[C@]34C)C1CC[C@@H]2C(=O)CO (some centres undefined) | -1.5% (inactive)
71 | O=S1(=O)N(CCN2CC=C(c3c[nH]c4cc(F)ccc34)CC2)c2cccc3c2N1CCC3 | 4.2% (active)
72 | CCCN(CCC)C1Cc2cc(OC)c(OC)cc2C1 | -0.2% (inactive)

Row | Structure (SMILES) | inhibition
73 | NC(=O)c1ccc(OCC(O)CN2CC=C(c3ccc(F)cc3)CC2)cc1 (centres undefined) | 0.4% (active)
74 | C=CCN1CCc2cccc3c2[C@H]1Cc1ccc(O)c(O)c1-3 | 23.6% (active)
75 | CN1CC[C@@]2(C)c3cc(O)ccc3N(C)C12 (some centres undefined) | 15.2% (active)
76 | CCC1(C2=NCCN2)Cc2ccccc2O1 (centres undefined) | -2.6% (inactive)
77 | CC1(C(=O)O)C2CCC(O2)C1(C)C(=O)O (centres undefined) | -3.3% (inactive)
78 | NC(=O)CI | -1.4% (inactive)
79 | CCS(=O)(=O)Nc1cccc(C(=C2CCCCC2)c2cnc[nH]2)c1 | 1.9% (active)
80 | CC[C@@H](CO)NC(=O)[C@@H]1C=C2c3cccc4c3c(cn4C)C[C@H]2N(C)C1 | 1.6% [setting not given] (active)
81 | Fc1ccc(C(OCCN2CCN(CCCc3ccccc3)CC2)c2ccc(F)cc2)cc1 | 6.5% (active)
82 | CC(Cc1ccc(O)cc1)NCC(O)c1cc(O)cc(O)c1 (centres undefined) | 7.9% [setting not given] (active)
83 | CNc1ccc2oc(C[C@H]3O[C@@]4(CC[C@H]3C)O[C@H]([C@H](C)C(=O)c3ccc[nH]3)[C@H](C)C[C@H]4C)nc2c1C(=O)O | 14.2% [setting not given] (active)
84 | NC(Cn1oc(=O)[nH]c1=O)C(=O)O (centres undefined) | 2.7% (active)
85 | C[C@H](N)Cc1cccc(C(F)(F)F)c1 | 1.6% [setting not given] (active)
86 | O=C(Cc1ccc(Cl)c(Cl)c1)N1CCCCC1CN1CCCC1 (centres undefined) | -1.7% (inactive)
87 | NC(=O)CN1CC(O)CC1=O (centres undefined) | 1.1% [setting not given] (active)
88 | NCC(O)c1cc(O)c(O)cc1F (centres undefined) | 12.3% (active)
89 | O=C(CCCN1CCC2(CC1)C(=O)NCN2c1ccccc1)c1ccc(F)cc1 | -1% [setting not given] (inactive)
90 | CC(=O)NBr | -4.9% (inactive)
91 | NCCc1c[nH]c2ccc(O)cc12 | 23.8% (active)
92 | Cc1c2ccncc2c(C)c2c1[nH]c1ccccc12 | 29% [setting not given] (active)
93 | Cc1sc2ccccc2c1CC1=NCCN1 | -3.3% (inactive)
94 | Cc1ncc(CNC(=O)N(CCCl)N=O)c(N)n1 | -0.8% (inactive)
